HCV inhibitor: blocks hepatitis C virus | Huh7.5.1 HCVcc-Cre infection, luciferase reporter, 44 h | Potency, µM (top dose mostly 41.8 µM), for inactives: at the top dose activity change, negative = inhibition, actives largely listed as inhibitors | 340,000 compounds, 3.4% hits; also: potency is read from the fitted curve at half-maximal effect
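Compounds are dispensed onto cells plated 4 h earlier at 1,000 per well, with HCVcc-Cre virus (about 0.5 moi) added next. Following 44 h of culture, luminescent signal is measured for 15 sec after 15 min with substrate at room temperature.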
VACV mCherry inh: inhibitors of vaccinia virus infection (mCherry reporter signal); 310,000 compounds, 0.63% hits; Vaccinia virus mCherry reporter infection, fluorescence; Potency, µM (doses to about 36.5 µM), without a hit: top-dose activity change, negative = inhibition, usual class: inhibitors; calls by dose curve; tested in A549 cells; also: potency is read from the fitted curve at half-maximal effect; nearly all actives have a fitted effect of over 35% in size
FMDV inh: antivirals against foot and mouth disease virus. FMDV antiviral cell-based qHTS. Potency, µM (doses to about 57.9 µM), without a hit: top-dose activity change, negative = inhibition, usual class: inhibitors. 410,000 compounds, 1.2% hits. AID 1159524; calls by dose curve; tested in HEK293T cells; also: read-out not given here; potency is read from the fitted curve at half-maximal effect; nearly all actives have a fitted effect of over 45% in size
VACV Venus inh: inhibitors of vaccinia virus (Venus reporter). AID 720580. Potency, µM (highest dose often 36.5 µM), for the others: top-dose activity change, negative = inhibition, usual class: inhibitors. Vaccinia virus Venus reporter expression, fluorescence. 330,000 compounds, 0.46% hits; calls by dose curve; tested in A549 cells; also: potency is read from the fitted curve at half-maximal effect; nearly all actives have a fitted effect of over 30% in size
HCMV inh: inhibitors of human cytomegalovirus. HFF cells, HCMV-luciferase reporter, 72 h; active compounds read low. 410,000 compounds, 4.5% hits. activity change, negative = inhibition, % at 57.5 µM; in the data active = activity change below about -60%; inconclusive = no clear call, values can overlap the other calls; inactive = above about -39%
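Compounds were evaluated in HFFs infected with an HCMV luciferase reporter virus (MOI 1 PFU/cell). Luciferase in lysates collected 72 h post infection served as the replication measure.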
FBPA Giardia inh: blocks Giardia fructose-bisphosphate aldolase activity | A8B2U2 | purified Giardia FBPA | Potency, µM (series often up to 59.6 µM), inactives show at the highest dose activity, negative = inhibition, hits mostly inhibitors | 290,000 compounds, 0.71% hits; also: potency is read from the fitted curve at half-maximal effect; nearly all actives have a fitted effect of over 55% in size
Target sequence (A8B2U2 whole entry, looked up): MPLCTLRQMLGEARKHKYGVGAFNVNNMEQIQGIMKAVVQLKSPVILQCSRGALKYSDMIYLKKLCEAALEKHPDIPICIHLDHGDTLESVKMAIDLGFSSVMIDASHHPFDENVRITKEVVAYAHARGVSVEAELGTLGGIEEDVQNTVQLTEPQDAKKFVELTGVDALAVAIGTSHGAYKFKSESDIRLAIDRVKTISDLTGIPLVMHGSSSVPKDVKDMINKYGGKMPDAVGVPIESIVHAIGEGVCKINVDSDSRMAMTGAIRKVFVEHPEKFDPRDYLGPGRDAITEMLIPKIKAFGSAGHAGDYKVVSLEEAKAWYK
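Giardia FBPA (40 nM reagent) was preincubated 10 min at RT with compound (up to 57.5 uM final), then substrate plus GAPDH/TPI/NAD/arsenate coupling system with diaphorase/resazurin was added; resorufin fluorescence (525/598 nm) was read after 20 min.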
* hit, by the source's call; i = inactive; ? = inconclusive; . = no result shown; ! = not active in a repeat; [ ] = dose if it differs, or a comment. The list is not random: actives were taken first. Their share in the collection is about 7.5%. Unless noted, calls follow the shape of the dose curve; as a rule, active = well fitted curve in the direction sought with a large enough effect; inconclusive = small, poorly fitted or top-dose-only effect, or another doubt; inactive = no such curve, though single readings can be large; an effect the other way counts as inactive or inconclusive. % is scaled to controls: 0 for no effect and ±100 for the full control effect.

SMILES	HCV inhibitor	VACV mCherry inh	FMDV inh	VACV Venus inh	HCMV inh	FBPA Giardia inh
CCc1cccc(NC(=O)CSc2nc3ccccc3nc2N2CCCCC2)c1	.	-17.7%[7.34 µM]	-11.8%	2.6%[7.34 µM]	-79.8*	.
COc1ccc(S[C@]2(C(=O)N(C)C)CC(=O)N(c3ccc4ccccc4c3)[C@@H]2c2ccc(OC)cc2)cc1	.	.	.	.	19.4	.
Cc1nc(NC(=O)CC(C)C)sc1-c1csc(Nc2ccc(Cl)cc2)n1	7.08µM*	?	-21.5%	?	-21.6	-1.3%
C[C@H]1[C@@H](NS(=O)(=O)c2ccc([N+](=O)[O-])cc2[N+](=O)[O-])CC[C@@]23CCCN2C(=O)CCC[C@@H]13	.	.	.	.	12.1	.
CCOC(=O)c1[nH]c(C)c(C(=O)OC)c1C	6.1%	-2.4%	15.0%	-9.0%	58.6	-0.2%
CC(=O)O[C@H]1[C@@H](O)[C@H](O)[C@H](Oc2c(O)c(C)c3c4c2[C@@H](C)CC[C@@H]4[C@@H](C)C[C@H]3C=C(C)C)O[C@H]1C	?	-1.6%	0.0%	-19.2%	-96.9*	.
Cc1cccc(N2CCN(C(=O)C3CCN(S(=O)(=O)c4cccc5nsnc45)CC3)CC2C)c1 (centres undefined)	11.2µM*	-25.9%	25.1µM*	-17.6%	?	-1.1%
Cc1cc(NC(=O)Cn2nnc3sc4c(c3c2=O)CCC(C(C)(C)C)C4)no1 (centres undefined)	11.2µM*	.	-14.2%	.	?	-4.3%
CCN(c1ccccc1)S(=O)(=O)c1ccc(C(=O)NCC(c2ccccc2OC)N2CCCC2)cc1 (centres undefined)	25.1µM*	?	-16.2%	?	-7.7	.
CCCc1cc(=O)[nH]c(SCC(=O)Nc2oc(C)c3c(C)n[nH]c(=O)c23)n1	12.4%	-6.3%	-19.0%	1.7%	0.3	.
CCc1ccc(C2C(=O)c3ccccc3C2=O)cc1	-4.4%	i	10.2%	-16.7%	7.7	.
CCOc1ccc(NC(=O)Cn2cc(C(=O)c3ccc(CC)cc3)c(=O)c3ccc(C)nc32)cc1	.	-2.6%	-19.2%	5.0%	-1.1	.
Cc1ccc(OCC(=O)Nc2nc(C)c(Cl)cc2Cl)c([N+](=O)[O-])n1	-0.5%	.	23.3%	.	-8.9	.
CCOC(=O)N1CCN(C(=O)c2ccc3c(c2)ncn3C2CCCC2)CC1	21.6%	i	.	-11.9%	-61.9*	6.2%
COc1ccc(-c2c[n+](CC(=O)c3ccccc3)c3n2CCCCC3)cc1	?	.	-26.0%	.	?	-0.5%
O=C(NCc1ccc(Cl)cc1)c1cccc(S(=O)(=O)N2CCCC2)c1	5.1%	.	14.5%	.	-39.5	.
Cc1sc2ccccc2c1CC1=NCCN1	3.16µM*	-2.7%	?	5.3%	-31.4	-5.7%
O=C(Nc1c2c(nc3ccccc13)CCCC2)c1ccccc1Cl	12.7%	-1.3%	-6.0%	9.4%	-29.7	2.9%
O=C(CN1C(=O)NC2(CCCC2)C1=O)Nc1cc(Cl)ccc1N1CCOCC1	8.6%	i	-0.1%	-13.6%	-33.7	.
O=C(CCN1CCOCC1)c1ccc2c(c1)OCCO2	11.2µM*	.	-3.3%	-27.8%	-26.3	-17.1%
COc1cccc(NC(=O)CCCOc2cc(=O)n(C)c3ccccc23)c1	2.8%	.	14.5%	.	252.9	-10.6%
Cc1ccc(C2C=C(c3ccc(Cl)cc3)Nc3nc(NC(=O)c4ccco4)nn32)cc1 (centres undefined)	.	-17.4%	?	-4.6%	-62.1*	.
COc1ccccc1Nc1c2c(nc3ccccc13)CCC2	?	?	-26.0%	-27.3%	-68.5*	7.4%
CC(=O)c1ccc(F)c(-c2cc(C)cc3c2OC(CNC(=O)C2CCCCN2C)C3)c1 (centres undefined)	.	-20.8%	-14.2%	-7.3%	.	.
COc1cccc(Nc2nc(C(N)Cc3ccc(F)cc3)cs2)n1 (centres undefined)	.	?	-18.4%	?	7.1	.
SMILES	HCV inhibitor	VACV mCherry inh	FMDV inh	VACV Venus inh	HCMV inh	FBPA Giardia inh
CCc1ccc2c(c1)/C(=C/C(=O)c1cccs1)C(=O)N2	22.4µM*	.	20µM*	.	-99.1*	-18.4%
CCOc1cc(C(C(=O)NCC2CCCO2)N(C(=O)Cn2nnc3ccccc32)c2ccccc2C(C)=O)ccc1O (centres undefined)	-0.9%	-10.1%	80.6%	-12.3%	-22.8	4.1%
COc1cc(/C=C/C(C)=NNc2ccccc2)ccc1O	?	3.55µM*	2.9%	-20.8%	-61.3*	.
COc1ccc([N+](=O)[O-])cc1Nc1ncnc2ccccc12	?	.	-16.4%	.	-61.9*	-7.2%
O=[N+]([O-])c1cnc2ccccc2c1	20.1%	-12.2%	14.6%	-9.1%	-1.4	-4.5%
CC(C)Cn1c(-c2csc3ccccc23)n[nH]c1=S	12.6%	-18.5%	-27.4%	-15.2%	-17.7	11.2%
C=CCN1[C@@H](C)[C@H](c2ccccc2)Oc2cccc(NCC(C)C)c2S1(=O)=O	.	.	.	.	-22.6	.
COc1ccc(NC(=O)C(C)N2c3cccc4cccc(c34)S2(=O)=O)cc1OC (centres undefined)	6.31µM*	?	.	-26.1%	-79.9*	-0.4%
COC(=O)c1sccc1NC(=O)c1c(-c2ccccc2)noc1C	-27.8%	-7.5%	?	8.1%	5.7	4.1%
Cc1ccc(Cl)cc1NC(=O)c1oc2ccc(S(=O)(=O)N(C)C3CCCCC3)cc2c1C	.	-15.8%	-8.8%	-16.4%	-10.4	.
COc1cc([N+](=O)[O-])ccc1NC(=O)NCc1cccnc1	-17.4%	.	-9.3%	.	-23.2	.
CC(=O)c1ccc(NC(=O)C2CCCN(c3ncnc4c3nc3n4CCCCC3)C2)cc1 (centres undefined)	5.0%	i	?	-10.5%	?	3.9%
O=C(/C=C/c1ccc(S(=O)(=O)N2CCOCC2)cc1)N1CCN(c2ccccc2)CC1	2µM*	?	31.6µM*	?	?	4.9%
CCCN1CNc2c(c(=O)[nH]c(=S)n2CCc2ccc(Cl)cc2)C1	.	i	.	-11.5%	.	.
CC(=C\c1ccco1)/C=C(\C#N)C(=O)NCCc1c[nH]c2ccccc12	?	-9.1%	-21.5%	-10.7%	-73.1*	-13.8%
COc1ccc(C(=O)NC(=S)Nc2cccc(S(=O)(=O)N3CCOCC3)c2)cc1	14.1µM*	-29.5%	0.0%	?	-32.3	-6.5%
C/C=C/C1=Cc2ccccc2C(C(C(=O)OC)C(=O)OC)N1C(=O)OC (centres undefined)	.	.	.	.	.	-1.3%
O=CNC1(c2ccccc2)CCCCC1	23.8%	i	-13.5%	-20.3%	4.6	.
Cc1ccc(-c2nc(CS(=O)(=O)CC(=O)NCCCN(Cc3ccccc3)C(C)C)c(C)o2)cc1	10µM*	.	-24.0%	.	62.3	-5.4%
Cn1c(O)c(C(=Nc2ccccc2)SCc2ccccc2Cl)c(=O)n(C)c1=O	-17.5%	-27.7%	?	-28.7%	-64.9*	?
O=C(N/N=C/c1c(O)ccc2ccccc12)c1cccnc1	5.01µM*	?	13.9%	-29.3%	-97.8*	-15.8%
